For 40 molecules, growth results are on record in PubChem BioAssay (NCI).

Each structure is given as a SMILES string. About 83,000 compounds went through this panel and 20% of them were active in at least one assay; those are over-represented in the sample as a whole.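 Interpretation: 100, growth as untreated; towards 0, rising growth inhibition; 0, no net growth; 0 to -100, cell death. Compounds scoring below 10 were considered active.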 Activity calls are given as the source filed them.

This assay has as its system HCT-15 colon. The assay can be described thus: NCI-60 one-dose screen, 48 h (100 = growth as untreated, 0 = no growth, -100 = all killed). As to conditions: 10 µM unless noted. On the procedure:
Growth inhibition of the HCT-15 human tumor cell line is measured as a screen for anti-cancer activity. Cells are grown in 96 well plates and exposed to the test compound for 48 hours. Compounds are tested at a single concentration, which is 10^-5 M for most compounds. The reported endpoint is percent growth (GI% or GIPRCNT), where numbers from 0 - 100% represent growth inhibition, and numbers from -100% - 0 represent cell death. For example, a value of 40 represents 60% growth inhibition. A value of 0 means no net growth occurred over the course of the experiment. A value of -40 indicates 40% of cells at the beginning of the experiment died by the end of the experiment. A value of -100 means all cells are dead at the end of the experiment.
NCI-60 Human Tumor Cell Lines Screen was performed using the standard one-dose NCI protocol, which is described in more detail at https://dtp.cancer.gov/discovery_development/nci-60/default.htm.
Compounds with GIPRCNT values below 10 were considered active. Activity score was based on GIPRCNT using the following formula: […]
Score is 0 for GIPRCNT values of 100 or above, 50 for GIPRCNT values of 0, and 100 for GIPRCNT values of -100.
In the case of `CN1C(=O)C(C2=NN(C=O)C(c3ccc(F)cc3)C2)C(=O)N(C)C1=O` (stereo not given), the growth is 101% (inactive). As to `CCCCCCCSc1ncnc2[nH]ncc12`, the growth was 60.8% (inactive).

With `O=c1[nH]cc(Nc2cc(Cl)c3nonc3c2[N+](=O)[O-])c(=O)[nH]1`, the growth was 103% (inactive). Next, `COc1cc(C(=O)c2cc3c(cc2C)OCO3)cc(OC)c1OC`: 19.6% (inactive); `Cc1ncc(C(=O)Nc2ccc(CN3CCN(C)CC3)c(C(F)(F)F)c2)cc1C#Cc1cncc2ncccc12`: 48.4% (inactive). On to `COc1cccc(C2=NN(C(C)=O)C(c3cc(OC)c(OC)c(OC)c3)C2)c1` (stereo not given), for which the growth was 31.6% (inactive). As for `COc1ccc2nc(N/N=C(\C)c3ccccn3)cc(C)c2c1`, the growth is -48.5% (active). With `COc1c(O)cc2c(c1CC=C(C)C)OC(=O)c1c(cc(O)c(CC=C(C)C)c1O)O2`, the growth was 44.1% (inactive).

With `CC1CN(/N=C/c2ccc([N+](=O)[O-])o2)C(=N)O1` (stereo not given), the growth is 97.8% (inactive). As to `NC(=O)NC1(C(=O)O)CCCC1`, the growth was 99.9% (inactive). Next, `CCOc1cc(/C=C/C(=O)C(C(=O)/C=C/c2ccc(OC(=O)CNc3nc4ccccc4[nH]3)c(OCC)c2)C(=O)CNc2nc3ccccc3[nH]2)ccc1OC(=O)CNc1nc2ccccc2[nH]1`: -41% (active); `O=C1Nc2ccc(Cl)cc2/C1=C/c1cccs1`: 51.9% (inactive); `O=C1CNc2cc(Cl)ccc2N1`: 109% (inactive). As for `COc1ccc2c(c1)[n+](=O)c(C(=O)/C=C/c1cc(OC)c(OC)c(OC)c1)c(C)n2[O-]`, the growth was 49.2% (inactive). Turning to `COCCOCCOCCOCCOc1ccc2c(c1)C(=O)c1nc3ncccc3c(=O)n1-2`, the growth was -95.6% (active). With `O=Cc1ccccc1C(=O)O`, the growth is 103% (inactive). With `Nc1nc(Nc2ccccc2SSc2ccccc2Nc2nc(N)nc(-c3cccc(Cl)c3)n2)nc(-c2cccc(Cl)c2)n1` the figure was 69.8% (inactive); with `CC(=O)N1N=C(c2ccc(Nc3nc(NCCO)nc(NCCO)n3)cc2)CC1c1ccc(Cl)cc1` (stereo not given), 94.5% (inactive). With `CC[C@@H](C)/C=C(C)/C=C/C(=O)c1c(O)c(-c2ccc(O)cc2)cn(OC2CC(=O)CCC(C)OC(=O)CC2O)c1=O` (stereo not given in full) the figure was 26.8% (inactive); with `NC(=N\N=C/Cc1ccccc1)/C(N)=N\N=C\Cc1ccccc1`, 94.9% (inactive). As to `NS(=O)(=O)N(c1cc(C(F)(F)F)cc(C(F)(F)F)c1)C1CCN(Cc2ccc(C(F)(F)F)cc2)CC1`, the growth was 45.7% (inactive).

For the molecule `CCSc1nc(-c2cccs2)n2nc(-c3ccco3)cc2n1`, the growth was 78% (inactive). With `CCCCCCCCCCCCC1CCCC(C)C1` (stereo not given) the figure was 97.5% (inactive); with `O=c1ccn(C2CC=C(CO)O2)c(=O)[nH]1` (stereo not given), 105% (inactive). With `COc1ccc(-n2cnc3cc(C(=O)N4CCCCC4)ccc32)cc1` the figure was 104% (inactive); with `O=C(CNC(=O)c1cccc2ccccc12)Nc1ccccc1Oc1cccc(O)c1`, 22.6% [5 µM] (inactive). Turning to `CN(C)CCCNc1nn2c(=O)c3ccccc3nc2c2ccccc12`, the growth was 55.3% (inactive).

On to `CO[C@H]1/C=C/O[C@@]2(C)Oc3c(C)c(O)c4c(O)c(c(/C=N/N5C(C)CN(Cc6ccc(C#N)cc6)CC5C)c(O)c4c3C2=O)NC(=O)/C(C)=C\C=C\[C@H](C)[C@H](O)[C@@H](C)[C@@H](O)[C@@H](C)[C@H](OC(C)=O)[C@@H]1C` (stereo not given in full), for which the growth is 25% (inactive). With `COc1ccc(C2CC(c3ccc4c(c3)OCO4)=NN2C=O)cc1` (stereo not given) the figure was 102% (inactive). With `O=C(Nc1ccc2c(c1)C(=O)c1ccccc1-2)c1ccccc1` the figure was 67.2% (inactive). As for `CCN(CC)CCNCC(=O)Oc1ccc(/C=C/C(=O)CC(=O)/C=C/c2ccc(OC(=O)CNCCN(CC)CC)c(OC)c2)cc1OC`, the growth was 14.4% (inactive). On to `O=C(O)C1CCN(S(=O)(=O)c2ccc(-c3ccccc3)cc2)CC1`, for which the growth is 107% (inactive). Next, `N#Cc1c(-c2ccccc2)cc(-c2ccccc2)n(CCCCCCC(=O)O)c1=O`: 90.7% (inactive); `C=C1CCC2C3(C)COC(c4ccccc4)OC3CCC2(C)C1C/C=C1/C(=O)OCC1OC(C)=O` (stereo not given): 79.1% (inactive); `Nc1c(C(=O)Nc2cccc(Cl)c2)sc2nc3c(cc12)C(O)CCC3` (stereo not given): 18.8% (inactive). On to `O=C1C=CC(=O)N1c1ccccc1N1C(=O)C=CC1=O`, for which the growth was 99.6% (inactive).

Take `N/C(=N\c1nc2ccccc2s1)NC(=O)Nc1ccccc1Cl`: the growth was 23.9% (inactive).

With `NS(=O)(=O)c1ccc(-n2ncc3c(SCc4ccccc4)ncnc32)cc1`, the growth was 93.7% (inactive). With `CCOC1Oc2ccccc2C(=O)/C1=N/c1nccs1` (stereo not given) the figure was 80% (inactive); with `O=CN1N=C(c2ccc(Nc3ccnc4cc(Cl)ccc34)cc2)CC1c1ccc(Cl)cc1` (stereo not given), 16.4% (inactive).
